# Reference: the supplement of paper PMC10849652
# About 7,900 targets were measured; listed, in parts, are those with a hit and a random draw of the rest. About 0.6% of all pairs of compound and target were hits. Unmarked numbers belong to inactive results.
# Columns and labels:
# Test in all cases: log2 fold change, soluble protein after heating vs DMSO (PISA); higher = thermal stabilisation; K562 cells, 10 uM, 30 min; active = over 0.2 and 3.5 SD of the protein, either way, in both replicates (recomputed)
# [1] = compound: NC(=O)Nc1cc(-c2cccc(F)c2)sc1C(=O)N[C@H]1CCCNC1
# In short: (§1)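 K562 cells at 2×10^6 cells/mL were treated for 30 min with 10 μM compound, and aliquots were heated for 3 min over 48°C-58°C before pooling. Extraction used PBS with 0.5% NP-40 at 4°C, and soluble protein was the supernatant after 21,000xg for 90 min, measured by TMTpro 16plex LC-MS/MS with channel sums equalised. Thermal stability values, relative to control samples and from duplicates, are log2 fold changes.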
# [2] = compound: NC(=O)c1cnc(N[C@@H]2CCCC[C@@H]2N)nc1Nc1cccc(-n2nccn2)c1
# In short: as §1
# [3] = compound: NC1(c2ccc(-c3nc4ccn5c(=O)[nH]nc5c4cc3-c3ccccc3)cc2)CCC1
# In short: as §1
# [4] = compound: NCC(=O)Nc1ccc(-n2nc(C(F)(F)F)cc2-c2ccc3c(ccc4ccccc43)c2)cc1
# In short: as §1
# [5] = compound: Nc1ccccc1NC(=O)c1ccc(CNC(=O)OCc2cccnc2)cc1 [entinostat]
# In short: as §1
# [6] = compound: O=C(CCCCCCC(=O)Nc1ccccc1)NO [vorinostat]
# In short: as §1
# [7] = compound: O=C(CCCCCCNC(=O)c1cnc(N(c2ccccc2)c2ccccc2Cl)nc1)NO [citarinostat]
# In short: as §1
# [8] = compound: O=C(O)c1ccc2c(c1)nc(Nc1cccc(Cl)c1)c1ccncc12 [silmitasertib]
# In short: as §1
# [9] = compound: O=C1NC(=O)C(c2cnc3ccccn23)=C1c1cn2c3c(cc(F)cc13)CN(C(=O)N1CCCCC1)CC2
# In short: as §1
# [10] = compound: c1cc(OCCN2CCCCC2)cc(-c2n[nH]c3ccc(-c4nnc[nH]4)cc23)c1
# In short: as §1
# [11] = compound: c1cn2cc(-c3ccc4cn[nH]c4c3)nc(Nc3ccc(N4CCOCC4)cc3)c2n1 [entospletinib]
# In short: as §1
# UniProt O75446, sequence (O75446 whole entry, looked up): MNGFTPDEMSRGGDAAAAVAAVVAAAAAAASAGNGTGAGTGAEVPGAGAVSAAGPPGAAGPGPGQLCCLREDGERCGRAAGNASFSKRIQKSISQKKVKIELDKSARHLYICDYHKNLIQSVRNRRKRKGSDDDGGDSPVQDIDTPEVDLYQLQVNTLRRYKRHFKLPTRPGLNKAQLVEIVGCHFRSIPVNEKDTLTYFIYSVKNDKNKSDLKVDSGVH
# UniProt Q96NL6, sequence (Q96NL6 whole entry, looked up): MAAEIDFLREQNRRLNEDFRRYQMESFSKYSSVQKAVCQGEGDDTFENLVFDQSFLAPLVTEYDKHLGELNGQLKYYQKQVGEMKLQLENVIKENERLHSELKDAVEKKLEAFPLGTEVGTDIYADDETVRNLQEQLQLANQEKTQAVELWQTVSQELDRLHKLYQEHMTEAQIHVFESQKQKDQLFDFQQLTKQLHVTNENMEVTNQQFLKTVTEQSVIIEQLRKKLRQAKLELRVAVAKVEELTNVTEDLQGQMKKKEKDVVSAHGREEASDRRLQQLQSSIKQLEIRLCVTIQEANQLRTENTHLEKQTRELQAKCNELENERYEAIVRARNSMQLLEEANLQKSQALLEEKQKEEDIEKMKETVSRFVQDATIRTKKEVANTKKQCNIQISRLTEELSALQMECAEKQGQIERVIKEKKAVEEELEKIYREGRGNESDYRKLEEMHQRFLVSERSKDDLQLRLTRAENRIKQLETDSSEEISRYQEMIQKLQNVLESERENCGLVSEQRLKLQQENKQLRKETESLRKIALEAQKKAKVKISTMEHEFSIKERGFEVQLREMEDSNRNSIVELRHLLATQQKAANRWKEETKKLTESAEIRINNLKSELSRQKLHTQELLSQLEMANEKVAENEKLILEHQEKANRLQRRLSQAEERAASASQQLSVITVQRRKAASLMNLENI
# UniProt P05543, sequence (P05543 whole entry, looked up): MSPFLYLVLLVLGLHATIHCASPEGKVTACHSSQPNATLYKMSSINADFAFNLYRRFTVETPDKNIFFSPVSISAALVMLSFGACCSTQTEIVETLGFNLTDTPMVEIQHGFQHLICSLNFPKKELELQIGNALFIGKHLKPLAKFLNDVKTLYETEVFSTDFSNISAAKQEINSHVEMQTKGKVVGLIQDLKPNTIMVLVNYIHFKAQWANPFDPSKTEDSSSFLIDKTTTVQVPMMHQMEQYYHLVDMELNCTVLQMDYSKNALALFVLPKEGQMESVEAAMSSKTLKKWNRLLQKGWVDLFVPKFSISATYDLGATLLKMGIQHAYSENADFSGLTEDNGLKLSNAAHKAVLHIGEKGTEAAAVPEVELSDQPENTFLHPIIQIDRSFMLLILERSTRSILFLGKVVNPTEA
# UniProt Q5T8P6, sequence (Q5T8P6 whole entry, looked up): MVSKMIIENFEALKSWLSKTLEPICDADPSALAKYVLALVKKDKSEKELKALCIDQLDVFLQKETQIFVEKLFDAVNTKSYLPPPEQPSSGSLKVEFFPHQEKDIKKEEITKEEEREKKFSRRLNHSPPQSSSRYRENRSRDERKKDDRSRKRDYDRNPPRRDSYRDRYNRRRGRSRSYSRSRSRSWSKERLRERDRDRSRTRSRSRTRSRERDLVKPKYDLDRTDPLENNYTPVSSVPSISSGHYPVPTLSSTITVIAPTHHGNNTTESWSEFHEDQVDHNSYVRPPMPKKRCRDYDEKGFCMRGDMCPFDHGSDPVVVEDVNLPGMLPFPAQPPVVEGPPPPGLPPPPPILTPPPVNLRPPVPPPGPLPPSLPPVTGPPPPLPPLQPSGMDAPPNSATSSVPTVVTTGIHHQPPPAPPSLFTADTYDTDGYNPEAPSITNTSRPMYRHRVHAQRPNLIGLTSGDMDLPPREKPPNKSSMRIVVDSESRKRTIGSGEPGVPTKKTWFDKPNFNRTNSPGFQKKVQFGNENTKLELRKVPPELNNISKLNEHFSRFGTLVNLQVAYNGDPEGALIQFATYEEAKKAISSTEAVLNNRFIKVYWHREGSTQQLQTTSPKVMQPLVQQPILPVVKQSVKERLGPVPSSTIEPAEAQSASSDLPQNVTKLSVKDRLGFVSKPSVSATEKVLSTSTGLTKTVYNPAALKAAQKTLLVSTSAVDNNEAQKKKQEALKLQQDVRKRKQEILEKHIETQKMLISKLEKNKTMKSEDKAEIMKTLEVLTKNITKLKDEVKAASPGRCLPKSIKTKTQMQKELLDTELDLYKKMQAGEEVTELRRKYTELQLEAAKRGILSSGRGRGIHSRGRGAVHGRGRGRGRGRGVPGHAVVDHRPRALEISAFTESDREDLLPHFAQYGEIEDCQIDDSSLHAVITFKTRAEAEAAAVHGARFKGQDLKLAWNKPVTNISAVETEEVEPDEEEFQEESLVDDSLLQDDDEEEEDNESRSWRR
# UniProt A6NEQ0, sequence (A6NEQ0 whole entry, looked up): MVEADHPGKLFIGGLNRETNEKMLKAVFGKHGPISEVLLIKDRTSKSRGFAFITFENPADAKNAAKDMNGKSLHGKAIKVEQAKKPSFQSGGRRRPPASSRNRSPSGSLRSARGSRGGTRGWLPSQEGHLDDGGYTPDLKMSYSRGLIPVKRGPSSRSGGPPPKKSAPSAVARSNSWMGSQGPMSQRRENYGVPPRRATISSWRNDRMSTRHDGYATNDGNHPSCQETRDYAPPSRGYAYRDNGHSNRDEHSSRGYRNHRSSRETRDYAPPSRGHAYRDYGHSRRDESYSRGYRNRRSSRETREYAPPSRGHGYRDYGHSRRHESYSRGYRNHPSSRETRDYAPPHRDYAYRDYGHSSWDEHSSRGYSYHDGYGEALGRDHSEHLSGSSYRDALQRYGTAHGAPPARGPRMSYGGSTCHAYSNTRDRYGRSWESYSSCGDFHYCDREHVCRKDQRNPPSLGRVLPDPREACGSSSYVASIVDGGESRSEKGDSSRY
# UniProt O75056, sequence (O75056 whole entry, looked up): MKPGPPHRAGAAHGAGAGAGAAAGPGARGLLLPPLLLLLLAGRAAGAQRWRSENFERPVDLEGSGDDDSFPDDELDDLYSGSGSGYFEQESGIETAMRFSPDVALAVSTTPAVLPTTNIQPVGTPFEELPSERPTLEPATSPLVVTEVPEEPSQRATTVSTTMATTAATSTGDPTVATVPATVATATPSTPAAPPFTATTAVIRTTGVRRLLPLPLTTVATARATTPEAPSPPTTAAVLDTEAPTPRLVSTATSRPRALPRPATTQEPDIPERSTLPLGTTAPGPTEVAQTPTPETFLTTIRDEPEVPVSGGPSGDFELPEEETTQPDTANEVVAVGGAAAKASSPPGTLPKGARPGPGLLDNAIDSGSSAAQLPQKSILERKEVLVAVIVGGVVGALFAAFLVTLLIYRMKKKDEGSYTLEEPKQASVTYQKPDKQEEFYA
# UniProt Q9Y6Y8, sequence (Q9Y6Y8 whole entry, looked up): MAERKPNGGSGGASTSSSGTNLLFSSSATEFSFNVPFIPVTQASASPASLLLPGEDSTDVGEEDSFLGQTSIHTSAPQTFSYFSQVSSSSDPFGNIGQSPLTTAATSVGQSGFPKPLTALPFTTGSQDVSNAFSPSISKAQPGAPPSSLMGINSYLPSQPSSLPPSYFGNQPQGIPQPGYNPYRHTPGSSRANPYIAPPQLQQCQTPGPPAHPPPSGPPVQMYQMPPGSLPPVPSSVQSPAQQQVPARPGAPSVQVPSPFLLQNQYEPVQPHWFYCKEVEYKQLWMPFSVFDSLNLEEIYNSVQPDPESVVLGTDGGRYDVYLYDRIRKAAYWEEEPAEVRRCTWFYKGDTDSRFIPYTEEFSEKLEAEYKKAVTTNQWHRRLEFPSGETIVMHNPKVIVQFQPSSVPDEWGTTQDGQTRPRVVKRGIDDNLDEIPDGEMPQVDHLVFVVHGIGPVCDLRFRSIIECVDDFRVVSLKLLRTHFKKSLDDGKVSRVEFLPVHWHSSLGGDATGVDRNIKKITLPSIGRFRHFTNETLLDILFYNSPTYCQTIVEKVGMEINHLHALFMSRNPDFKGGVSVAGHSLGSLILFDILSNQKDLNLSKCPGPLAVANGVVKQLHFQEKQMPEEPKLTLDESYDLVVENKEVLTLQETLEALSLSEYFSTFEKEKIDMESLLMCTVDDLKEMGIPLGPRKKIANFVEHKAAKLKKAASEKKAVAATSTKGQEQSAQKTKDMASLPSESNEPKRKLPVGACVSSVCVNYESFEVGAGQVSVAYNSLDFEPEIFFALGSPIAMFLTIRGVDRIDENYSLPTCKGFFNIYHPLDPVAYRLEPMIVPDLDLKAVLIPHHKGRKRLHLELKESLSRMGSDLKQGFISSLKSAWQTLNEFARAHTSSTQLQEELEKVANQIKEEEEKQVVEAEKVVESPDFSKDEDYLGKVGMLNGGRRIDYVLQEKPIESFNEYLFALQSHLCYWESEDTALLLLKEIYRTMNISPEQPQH
# UniProt Q9NTJ5, sequence (Q9NTJ5 whole entry, looked up): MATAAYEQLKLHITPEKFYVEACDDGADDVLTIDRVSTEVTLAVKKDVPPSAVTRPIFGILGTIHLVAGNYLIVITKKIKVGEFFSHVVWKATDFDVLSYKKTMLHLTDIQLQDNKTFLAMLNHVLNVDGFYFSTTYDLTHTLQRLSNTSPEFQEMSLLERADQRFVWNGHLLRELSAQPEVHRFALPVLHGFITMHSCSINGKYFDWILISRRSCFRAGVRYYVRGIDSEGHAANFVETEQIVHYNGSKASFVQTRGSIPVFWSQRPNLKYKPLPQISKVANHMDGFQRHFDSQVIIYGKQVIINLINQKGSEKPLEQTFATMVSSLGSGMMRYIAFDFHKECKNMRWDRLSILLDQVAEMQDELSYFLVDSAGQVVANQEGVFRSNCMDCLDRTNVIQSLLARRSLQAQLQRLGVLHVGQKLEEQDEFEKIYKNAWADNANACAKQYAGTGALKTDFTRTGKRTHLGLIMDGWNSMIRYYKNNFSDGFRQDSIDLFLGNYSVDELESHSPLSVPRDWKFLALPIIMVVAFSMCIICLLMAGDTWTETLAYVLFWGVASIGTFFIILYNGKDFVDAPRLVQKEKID
# UniProt P60602, sequence (P60602 whole entry, looked up): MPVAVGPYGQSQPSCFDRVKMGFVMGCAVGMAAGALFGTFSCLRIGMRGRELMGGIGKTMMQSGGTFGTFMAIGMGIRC
Target,log2 fold change [1],log2 fold change [2],log2 fold change [3],log2 fold change [4],log2 fold change [5],log2 fold change [6],log2 fold change [7],log2 fold change [8],log2 fold change [9],log2 fold change [10],log2 fold change [11]
RALY (UniProt Q9UKM9),-0.039,0.071,0.353,0.026,-0.02,-0.105,-0.064,0.128,0.072,-0.106,-0.001
SEC31A (UniProt O94979),-0.078,-0.024,-0.022,-0.099,0.041,0.003,0.042,0.063,-0.048,0.07,-0.119
RBM26 isoform 2 (UniProt Q5T8P6),-0.001,0.031,-0.135,-0.103,0.141,0.103,0.193,-0.1,-0.05,0.017,-0.021
RBM4 (UniProt Q9BWF3),0.015,-0.031,-0.017,-0.033,0.023,0.06,-0.015,0.095,-0.002,-0.092,0.077
SAP30 (UniProt O75446),0.043,0.032,0.044,0.287,0.165,0.307,,0.106,0.047,,
RECQL (UniProt P46063),0.034,-0.076,-0.047,-0.033,0.001,0.045,0.092,-0.028,-0.019,-0.03,0.012
RNF167 (UniProt Q9H6Y7),0.015,-0.062,-0.278,-0.03,-0.032,0.014,,0.095,-0.028,,
RPL31 (UniProt P62899),0.042,0.099,0.26,0.075,-0.079,-0.012,-0.09,0.048,0.104,-0.12,0.098
RCOR1 (UniProt Q9UKL0),0.035,-0.104,-0.03,-0.133,0.189,0.082,0.007,0.016,-0.043,-0.103,0.002
SERPINA7 (UniProt P05543),-0.062,0.132,0.234,-0.075,-0.084,-0.164,-0.011,0.091,0.089,0.367,0.273
"SART3, A0A499FI31",-0.011,-0.105,-0.175,-0.054,0.055,0.1,0.098,0.114,-0.136,-0.02,0.023
SENP6 (UniProt Q9GZR1),0.011,-0.009,-0.073,-0.023,-0.019,-0.021,0.04,-0.118,0.027,-0.049,-0.005
SEC23IP (UniProt Q9Y6Y8),-0.049,-0.152,-0.221,-0.033,0.049,0.065,0.055,-0.03,-0.058,-0.063,-0.06
SACM1L (UniProt Q9NTJ5),-0.045,0,-0.102,-0.083,0.016,0.006,0.044,0.034,-0.068,-0.017,0.004
RAB33B (UniProt Q9H082),-0.032,0.014,0.037,-0.019,-0.035,-0.021,-0.016,-0.014,-0.048,-0.032,-0.018
SIK3 (UniProt H0Y4E8),-0.022,0.08,-0.22,-0.038,-0.075,-0.053,-0.053,0.054,,-0.098,0.021

Target,log2 fold change [1],log2 fold change [2],log2 fold change [3],log2 fold change [4],log2 fold change [5],log2 fold change [6],log2 fold change [7],log2 fold change [8],log2 fold change [9],log2 fold change [10],log2 fold change [11]
SEPTIN5 (UniProt G3XAH0),0.008,0.004,-0.142,0.016,-0.031,0.16,,-0.023,-0.028,,
RPS13 (UniProt P62277),0.058,0.093,0.246,0.115,-0.062,0.019,-0.121,-0.022,0.091,-0.182,0.148
RPS5 (UniProt P46782),0.035,0.105,0.153,0.133,-0.043,0,-0.052,-0.07,0.094,-0.12,0.037
RAPGEF4 (UniProt Q8WZA2),-0.095,-0.13,-0.054,-0.04,-0.003,,0.161,0.125,-0.279,0.127,-0.14
SGPL1 (UniProt O95470),-0.01,0.004,-0.005,0.144,0,-0.014,0.009,-0.034,0.064,-0.134,-0.017
SCAMP2 (UniProt H3BUB6),-0.31,-0.392,0.021,-0.311,-0.175,,-0.364,0.129,-0.267,-0.118,0.154
RPS3A (UniProt D6R9B6),-0.41,-0.391,,,-0.234,,,,,,
SDCBP isoform 2 (UniProt O00560),-0.038,,-0.286,,0.004,-0.01,0.024,0.124,-0.041,0.097,-0.2
SCLT1 (UniProt Q96NL6),-0.007,,-0.057,-0.077,-0.023,0.064,,-0.01,,,
ROMO1 (UniProt P60602),-0.105,0.046,-0.051,,0.011,-0.013,0.072,0.032,0.062,-0.042,0.045
SDC3 (UniProt O75056),0.044,-0.016,,0.026,0.035,0.211,0.354,,0.09,0.174,-0.853 (active)
RAB3IL1 (UniProt E9PK89),0.062,0.11,,0.018,-0.023,0.112,0.049,,-0.234,0.016,-0.039
ROCK1 (UniProt Q13464),,0.054,-0.09,-0.029,-0.002,0.029,0.068,,-0.054,,-0.009
RALGPS2 (UniProt Q86X27),,0.258,-0.08,0.175,,0.074,0.219,0.089,0.34,-0.153,-0.153
RBMY1E (UniProt A6NEQ0),,,-0.246,,,0.07,0.063,-0.156,,-0.081,-0.057
